High-throughput results from PubChem BioAssay.
Only a selection was taken, and hits are over-represented in it overall.
Sm TGR inh = qHTS Assay for the Inhibitors of Schistosoma Mansoni Peroxiredoxins; Schistosoma mansoni thioredoxin glutathione reductase (TGR), Q962Y6; purified TGR, DTNB reduction, TNB absorbance 405 nm; Potency, µM (doses to about 114 µM), hits mostly inhibitors; 360,000 compounds, 3% hits; note: nearly all actives have a fitted effect of over 60% in size
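TGR 20 nM + NADPH 100 uM (dispensed conc.), cpd preinc 15 min RT; start with NADPH (500 uM addition) then DTNB (15 mM addition). Kinetic TNB absorbance, 405 nm filter. Four-parameter Hill fit across titration.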
TbPYK inhibitor = qHTS of Trypanosoma Brucei Inhibitors | TbPYK enzyme, Kinase-Glo Plus ATP luminescence, 45 min | AID 624173, 2012 | pyruvate kinase (Trypanosoma brucei), Q57TT1 | Potency, µM (titrated, usually from 76.8 µM), usual class: inhibitors | 410,000 compounds, 0.12% hits; note: nearly all actives have a fitted effect of over 50% in size
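ADP (130 uM final) triggers the TbPYK reaction after compound addition; incubation is 45 min at room temperature. Kinase-Glo Plus is then added and luminescence imaged. Normalized data are fitted to concentration-effect curves.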
Shiga inhibitor = A qHTS for Small Molecule Inhibitors of Shiga Toxin; Vero cells, Shiga toxin protein synthesis inhibition reporter; inhibition, % at 38.7 µM; 290,000 compounds, 9.2% hits; AID 2315, 2010; in the data active = inhibition mostly above about 28%, no sharp cut-off; inactive = mostly below about 43%
Giardia FBPA inh = qHTS Assay for Inhibitors of Fructose-1,6-bisphosphate Aldolase from Giardia Lamblia. A8B2U2. purified Giardia FBPA. Potency, µM (series often up to 59.6 µM), hits mostly inhibitors. 290,000 compounds, 0.71% hits; note: nearly all actives have a fitted effect of over 55% in size
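40 nM FBPA preincubated 10 min at RT with compound (up to 57.5 uM final), then substrate plus GAPDH/TPI/NAD/arsenate coupling and diaphorase/resazurin added. Fluorescence read after 20 min at RT, 525/598 nm.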
LmPK inh = qHTS Assay for Inhibitors of Leishmania Mexicana Pyruvate Kinase (LmPK). Q27686. Potency, µM (series often up to 57.5 µM), hits mostly inhibitors. purified LmPK, Kinase-Glo ATP luminescence, 1 h. 290,000 compounds, 0.37% hits
Target sequence (Q27686 whole entry, looked up): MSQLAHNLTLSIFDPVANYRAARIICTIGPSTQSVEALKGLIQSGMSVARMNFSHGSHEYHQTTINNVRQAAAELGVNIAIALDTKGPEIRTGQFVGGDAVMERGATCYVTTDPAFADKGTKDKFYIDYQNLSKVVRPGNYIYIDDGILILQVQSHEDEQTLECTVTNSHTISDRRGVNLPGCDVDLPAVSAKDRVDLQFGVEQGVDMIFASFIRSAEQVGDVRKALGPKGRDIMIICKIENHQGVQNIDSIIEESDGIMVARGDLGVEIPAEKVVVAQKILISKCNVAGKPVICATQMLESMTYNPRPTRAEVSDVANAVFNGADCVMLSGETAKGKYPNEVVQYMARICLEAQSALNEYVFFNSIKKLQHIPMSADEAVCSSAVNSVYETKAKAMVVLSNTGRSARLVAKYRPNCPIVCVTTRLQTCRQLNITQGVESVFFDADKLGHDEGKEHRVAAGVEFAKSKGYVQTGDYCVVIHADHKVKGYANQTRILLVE
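In 50 mM imidazole pH 7.2 with 7 mM MgCl2, LmPK (0.1 nM) turned over PEP (0.5 mM) and ADP (0.1 mM) for 1 h at room temperature. Luciferase read-out of ATP.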
Cycloheximide cs = Cycloheximide Counterscreen for Small Molecule Inhibitors of Shiga Toxin; cell reporter, cycloheximide protein synthesis inhibition counterscreen; 300,000 compounds, 12% hits; AID 2314, 2010; max response, %; in the data active = max response mostly above about 13%, no sharp cut-off; inactive = mostly below about 14%; note: read at 38.3 µM for the half of the compounds with a filed dose
Of the large screens only hits and unclear results are named; the others gave an inactive call. Unless noted, calls come from the whole dose curve; as a rule, active = well fitted curve in the direction sought with a large enough effect; inconclusive = small, poorly fitted or top-dose-only effect, or another doubt; inactive = no such curve, though single readings can be large; an effect the other way counts as inactive or inconclusive.

O=C1c2ccccc2C(=O)C1c1ccccn1	LmPK inh inconclusive, Cycloheximide cs 29.7
O=S(=O)(c1cccc(Br)c1)N1CCN(CCc2ccccc2)CC1	none
COC(=O)CCSCc1cn2cc(Cl)ccc2n1	Cycloheximide cs 16
Cc1ccc(-c2cnn(-c3cccc([N+](=O)[O-])c3)c2N)cc1	Shiga inhibitor 103, Cycloheximide cs 46
Cc1cccc(NC(=O)Cn2c(=O)oc3cc(S(=O)(=O)NCc4ccccc4)ccc32)c1	none (no result: Shiga inhibitor, Giardia FBPA inh, LmPK inh, Cycloheximide cs)
CN(C)S(=O)(=O)c1cccc2c1C(=O)c1ccccc1C2=O	Sm TGR inh 25µM, Giardia FBPA inh inconclusive
NC(=O)c1c(NC(=O)CSc2nc3c(c(C(F)(F)F)n2)CCc2ccccc2-3)sc2c1CCCC2	none
COc1ccc(/C=C(\C#N)c2nc(-c3cc4ccccc4oc3=O)cs2)cc1OC	none (no result: Shiga inhibitor, Giardia FBPA inh, LmPK inh, Cycloheximide cs)
COc1ccc(NC(=O)c2ccco2)c([N+](=O)[O-])c1	Shiga inhibitor 35, Cycloheximide cs 20
N#C/C(=C/c1cn(-c2ccccc2)nc1-c1cccc(S(=O)(=O)N2CCCC2)c1)C(=O)NCc1ccco1	Sm TGR inh inconclusive, Shiga inhibitor 34.1
Cc1ccc(C)n1-c1ccc(C(=O)N/N=C/c2ccncc2)cc1	Sm TGR inh 25µM
S=c1[nH]nc(-c2cc(-c3ccco3)[nH]n2)n1-c1cccc2ccccc12	Sm TGR inh 11µM, TbPYK inhibitor inconclusive, LmPK inh 7.9µM
C/C=C(/C)C(=O)O[C@H]1C[C@@]2(C)O[C@H]2[C@@H](OC(C)=O)C2(C)CC[C@@](O)(C(C)C)C12 (stereo partly drawn)	none (no result: Sm TGR inh, TbPYK inhibitor, LmPK inh)
CC(=O)N1c2ccc(S(=O)(=O)NCC3CCC(C(=O)N4CCCC(C)C4)CC3)cc2CC1C (stereo not drawn)	none (no result: Giardia FBPA inh)
COCCn1c(C)cc(C(=O)COc2ccc(N(C)S(=O)(=O)c3ccc(C)cc3)cc2)c1C	none (no result: Shiga inhibitor, Giardia FBPA inh, LmPK inh, Cycloheximide cs)
O=C(NCc1ccco1)c1ccc(Cn2c(=O)c3sccc3n(Cc3cccc(F)c3)c2=O)cc1	Cycloheximide cs 25.8
COc1ccc(/C=N/N=C(/N)N[N+](=O)[O-])c(OC)c1	Shiga inhibitor 29, Cycloheximide cs 29
Cn1cc([N+](=O)[O-])c(C(=O)Nc2ccc3c(C(F)(F)F)cc(=O)oc3c2)n1	Cycloheximide cs 15 (no result: Giardia FBPA inh)
COc1ccc(CNC(=O)c2ccc(Cn3cc(Cl)cn3)o2)cc1	Sm TGR inh 14µM
CCOc1cc(S(=O)(=O)NCCc2c(C)[nH]c3ccc(C)cc23)ccc1Br	none (no result: Shiga inhibitor, Giardia FBPA inh, LmPK inh, Cycloheximide cs)
Cc1ccccc1OCC(=O)Nc1ccc2oc(=O)ccc2c1	Cycloheximide cs 33.2
O=C1[C@H]2[C@H]3[C@H](O)[C@H](O)C/C(=N/OC[C@@H](O)COCc4ccco4)[C@H]3CC[C@@H]2C(=O)N1Cc1ccccc1	none (no result: Sm TGR inh, TbPYK inhibitor, Shiga inhibitor, LmPK inh, Cycloheximide cs)
Cn1c(C(=O)Nc2ccc3c(c2)OCCO3)cc2sccc21	Shiga inhibitor 47.4, Giardia FBPA inh inconclusive, Cycloheximide cs 35.6
CCOc1ccc(NC(=O)CN(C)C(=O)c2cccnc2Sc2ccccc2Cl)cc1OCC	none (no result: Shiga inhibitor, Giardia FBPA inh, LmPK inh, Cycloheximide cs)
Cc1nc(CNS(=O)(=O)c2ccc(F)cc2)cs1	none
O=C(Nc1nccs1)c1ccc(Br)cc1	Sm TGR inh inconclusive, Shiga inhibitor 133, Cycloheximide cs 27
COC(=O)c1ccc(OCC2c3cc(OC)c(OC)cc3CCN2C(=O)c2ccccc2C)cc1 (stereo not drawn)	none (no result: Shiga inhibitor, Giardia FBPA inh, LmPK inh, Cycloheximide cs)
O=C1Nc2ccccc2C(O)(C(=O)NCc2ccco2)N1c1ccc(Cl)cc1 (stereo not drawn)	Cycloheximide cs 18
COc1ccc(NC(=O)c2cc3ccccc3o2)cn1	Cycloheximide cs 36 (no result: Shiga inhibitor)
O=C(COc1ccccc1F)Nc1ccc(S(=O)(=O)NCc2ccco2)cc1	Cycloheximide cs 39.8
COc1ccccc1NC(=O)C1=C(C)Nc2nc(SCc3cccc(F)c3)nn2C1c1ccc(C(=O)O)cc1 (stereo not drawn)	none (no result: Shiga inhibitor, Giardia FBPA inh, LmPK inh, Cycloheximide cs)
O=C(Nc1cccc(Cl)c1Cl)c1cc(S(=O)(=O)N2CCC3(CC2)OCCO3)ccc1F	none (no result: Shiga inhibitor, Giardia FBPA inh, LmPK inh, Cycloheximide cs)
COc1ccc(NC(=O)Cn2c(CCC(=O)O)ccc2-c2ccccc2)cc1Cl	none (no result: Shiga inhibitor, Giardia FBPA inh, LmPK inh, Cycloheximide cs)
O=C(Oc1cccc2cccnc12)c1ccco1	none
CN(N=Nc1cccc([N+](=O)[O-])c1)c1cccc([N+](=O)[O-])c1	Shiga inhibitor 109, Cycloheximide cs 33
O=c1c2ccccc2sn1-c1ccccc1F	TbPYK inhibitor 7.08µM (no result: Sm TGR inh, Shiga inhibitor, Giardia FBPA inh, LmPK inh, Cycloheximide cs)
Cc1ccc(C)c(N2CCN(C(=O)Cn3c(=O)c4cccn4c4ccc(F)cc43)CC2)c1	none (no result: Shiga inhibitor, Giardia FBPA inh, LmPK inh, Cycloheximide cs)
COc1ccc(/C(N)=N/OC(=O)c2ccc3c(c2)OCO3)cc1OC	none
COc1ccc(-c2cc(=O)oc3c4c(ccc23)OCN(Cc2ccccc2)C4)cc1	none (no result: Shiga inhibitor, Giardia FBPA inh, LmPK inh, Cycloheximide cs)
Cc1nc(NC(=O)/C=C/c2ccco2)sc1C	Sm TGR inh 50.1µM, Shiga inhibitor 143.8, Cycloheximide cs 57.3
